# Inconclusive results are not listed. A number with no mark means an inactive call. The call rests on the fitted dose curve; in most records, active means well fitted inhibition curve with a large enough effect; inconclusive means small, poorly fitted or top-dose-only effect; inactive means flat fitted curve, though single readings scatter.
# Target: Calcium and integrin-binding protein 1 (Homo sapiens) (UniProt Q99828)
# Assay: Primary qHTS for Identification of Calcium Integrin Binding Protein 1 (CIB1) Competitor (AID 1508620); further: top concentration of the series differs between compounds
# Conditions: CIB1-GST / FITC-alphaIIb peptide fluorescence polarization; series mostly up to 114 µM; activity change, negative = inhibition: at the top concentration
# Method in brief: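 Fluorescence polarization competition: GST-tagged CIB1 (1 uM final) preincubated with compound 15 min at room temperature, then FITC-labelled alphaIIb peptide (100 nM final) added. After 15 min at room temperature, polarization read at Ex 480/Em 540.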
# On the % scale 0 is the no-effect control and ±100 the full control effect.
# Chain of Calcium and integrin-binding protein 1 (Homo sapiens) (Q99828 whole entry, looked up): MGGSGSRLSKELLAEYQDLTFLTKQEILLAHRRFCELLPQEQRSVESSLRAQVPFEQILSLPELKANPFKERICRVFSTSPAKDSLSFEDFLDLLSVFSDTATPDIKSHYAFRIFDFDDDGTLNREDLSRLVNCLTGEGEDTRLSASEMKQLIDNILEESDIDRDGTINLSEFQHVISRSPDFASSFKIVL
row,Structure (SMILES),"activity change, negative = inhibition [%]"
1,Cc1ccc(-c2nn3c(-c4ccccc4)nnc3s2)cc1NC(=O)c1ccc(-c2cccc(Cl)c2)o1,26.5
2,Cc1ccc(OCCn2c(CCNC(=O)c3ccccc3N)nc3ccccc32)cc1,-10.5
3,CCOC(=O)C1CCN(C(=O)C2(NC(=O)Nc3ccc(F)cc3F)CCCCC2)CC1,3.07
4,COc1cccc(CNc2ccc(S(=O)(=O)Nc3cnc4ccccc4c3)cc2)c1O,-3.65
5,COc1ccc(C2c3c(N)nc(CCCc4ccccc4)nc3Oc3ccc4ccccc4c32)cc1OC (stereo not given),6.89
